Source: PubChem BioAssay (NCATS)
Records with an inconclusive call do not appear. Calls of active or inactive are those of the source. The call rests on the fitted dose curve; in most records, active means well fitted inhibition curve with a large enough effect; inconclusive means small, poorly fitted or top-dose-only effect; inactive means flat fitted curve, though single readings scatter.

Legend:
Assay in all cases: qHTS profiling for inhibitors of Plasmodium falciparum proliferation (AID 504749); further: nearly all actives have a fitted effect of over 60% in size
Details in all cases: P. falciparum in erythrocytes, SYBR Green DNA, 72 h; series mostly up to 28.7 µM
DIV30 = test system: DIV30
Method in brief: (§1)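 P. falciparum-infected erythrocytes (0.3% parasitemia, 2.5% hematocrit) incubated with compound 72 h at 37 C, 5% CO2. Parasite DNA detected by SYBR Green after lysis, overnight at room temperature; normalised to 0.29 uM artemisinin and DMSO.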

Dd2 = test system: Dd2
Method in brief: as §1

ECU = test system: ECU
Method in brief: as §1

FAB9 = test system: FAB9
Method in brief: as §1

GB4 = test system: GB4
Method in brief: as §1

HB3 = test system: HB3
Method in brief: as §1

ICS = test system: ICS
Method in brief: as §1

JCK = test system: JCK
Method in brief: as §1

N140 = test system: N140
Method in brief: as §1

P93_24 = test system: P93_24
Method in brief: as §1

Measured: Potency
Potency means the concentration at half of the fitted maximal effect.

O=S(=O)(O)c1ccc2nc(-c3ccccc3)[nH]c2c1
inactive: all assays above

Nc1ncnc2nc[nH]c12
inactive: all assays above

O=C(Nc1ccc(Cl)cc1)Nc1ccc(Cl)c(Cl)c1
active: DIV30 1.69 µM | ECU 3.55 µM | FAB9 5.01 µM | GB4 2.39 µM | HB3 11.2 µM | ICS 0.631 µM | JCK 10 µM | N140 2 µM | P93_24 3.55 µM

CC(NCCC(c1ccccc1)c1ccccc1)c1ccccc1 (centres undefined)
active: DIV30 8.49 µM | Dd2 8.91 µM | ECU 7.94 µM | GB4 15.1 µM | HB3 10 µM | ICS 2.24 µM | N140 11.2 µM | P93_24 12.6 µM

CCCCCCCCCCCCCC[N+](C)(C)C
active: DIV30 6.75 µM | Dd2 6.31 µM | ECU 4.47 µM | FAB9 11.2 µM | GB4 5.36 µM | HB3 6.31 µM | ICS 2.51 µM | N140 6.31 µM | P93_24 5.01 µM

O=[N+]([O-])c1ccc(O)c2ncccc12
active: Dd2 12.6 µM | GB4 15.1 µM | ICS 12.6 µM

CCCCCCCCCCCCCCCC[N+](C)(C)Cc1ccccc1
active: DIV30 15.1 µM | ECU 3.16 µM | FAB9 10 µM | GB4 5.36 µM | ICS 2.82 µM | N140 14.1 µM | P93_24 1.12 µM

Nc1c2ccccc2nc2ccccc12
active: DIV30 15.1 µM | Dd2 12.6 µM | ECU 10 µM | GB4 10.7 µM | ICS 7.94 µM | N140 5.01 µM | P93_24 7.08 µM

CN1CCCN(C(c2ccccc2)c2ccc(Cl)cc2)CC1 (centres undefined)
active: GB4 13.5 µM | ICS 8.91 µM | N140 10 µM | P93_24 7.08 µM

CN1CCC(Nc2ncc3ncnc(Nc4ccc(F)c(Cl)c4)c3n2)CC1
active: Dd2 7.94 µM | ECU 12.6 µM | GB4 13.5 µM | ICS 6.31 µM | JCK 7.94 µM | N140 10 µM | P93_24 7.08 µM

CCCCCCCCCCCCCCCC[n+]1ccccc1
active: DIV30 13.5 µM | Dd2 10 µM | ECU 7.08 µM | GB4 3.38 µM | ICS 2.51 µM | N140 8.91 µM | P93_24 7.94 µM

Nc1ccc2cc3ccc(N)cc3nc2c1
active: FAB9 8.91 µM | GB4 13.5 µM | ICS 2.82 µM
